From PubChem
CRFR2-BP ag = CRF-BP/CRF-R2 complex agonism. HEK293 CRF-R2/CRF-BP, calcium dye fluorescence (FLIPR); percent of saturating CRF peptide response. activation, % at 13.2 µM. 0.46% of 350,000 active. AID 588473;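 active = activation of at least 50%, plus an integration ratio under a set limit after plate pattern correction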;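 note: plate controls were neutral control wells without compound for no effect and CRF at EC100 for full effect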
ANO1 activ = activators or potentiators of mouse TMEM16A chloride channel | 0.3% of 340,000 active | Q8BHY3 | HEK293 TMEM16A/YFP-H148Q/I152L, iodide quench fluorescence; stronger effect = lower value | AID 623877 | B-score at 10 µM;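 active = fluorescence-ratio B-score plate-corrected deviation score at least 3 library SD below zero, with starting fluorescence score within 5 deviations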;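 note: channel opened by trigger with iodide after compound preincubation; score built on the fluorescence ratio of max minus min over baseline; more negative score means more quench and so TMEM16A activation or potentiation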
CRFR2-BP antag = blocks CRF-induced signaling of the CRF-BP/CRF-R2 complex. HEK293 CRF-R2/CRF-BP, CRF-induced calcium fluorescence. inhibition, % at 11.8 µM. 0.59% of 350,000 active;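 active = inhibition of the ligand-induced calcium signal above about 50% at the single tested concentration, limit read from the data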
MPTP inh = blocks calcium-induced mitochondrial swelling. inhibition, % at 10 µM. AID 602449. isolated mouse mitochondria, Ca2+ swelling absorbance, 30 min. 1.4% of 360,000 active;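 active = inhibition of 50% or more, scaled per plate between neutral and stimulator controls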;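 note: 0% = DMSO wells given calcium and 100% = 1 mM EGTA wells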
GRIN3A LBD mod = modulates the human NR3A ligand-binding domain; 2.5% of 340,000 active; NR3A LBD differential scanning fluorimetry, Tm shift; 0% = protein alone, 100% = glycine-bound protein; AID 1259313; Tm shift relative to glycine control, % at 25 µM;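 active = melting temperature shift of at least 10% of the positive control shift, at one fixed dose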
ANO1 block = inhibitors of mouse TMEM16A calcium-activated chloride channel | 1.2% of 310,000 active | Q8BHY3 | normalized B-score (activity score, 25-100; higher = stronger inhibition) at 10 µM | HEK293 TMEM16A/YFP iodide influx fluorescence, ionomycin | AID 588511;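 active = ratio plate-corrected score three or more library SD toward inhibition, starting fluorescence score within five deviations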;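 note: score derived from kinetic fluorescence span divided by baseline fluorescence per well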
TMEM16A reconf = re-confirmation of mouse TMEM16A chloride channel inhibitors; shares compounds with ANO1 block; HEK293 TMEM16A/YFP-H148Q, iodide quench fluorescence; ionomycin added to raise cell calcium; inhibition, % at 10 µM; 39% of 2,300 active; AID 652189;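 active = mean duplicate percent inhibition, scaled so buffer wells are 0 and the reference blocker 100, over three buffer SD above buffer mean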
TMEM16A Ca cntr = alters calcium mobilization in TMEM16A HEK293 cells, counter-screen; 2% of 2,300 active; calcium response (% of ionomycin), % at 10 µM; shares compounds with ANO1 block; TMEM16A/YFP HEK293, Fluo4 calcium mobilization; AID 652231;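 active = duplicate-averaged calcium signal over 20% of the ionomycin maximum, relative to buffer baseline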;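 note: each well's signal is peak minus trough fluorescence divided by its pre-addition baseline; 0% = buffer wells and 100% = ionomycin wells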
YFP-HEK293 quench = counter-screen for TMEM16A inhibitors: effect in parental YFP-HEK293 cells; shares compounds with ANO1 block; iodide YFP quench, ionomycin; YFP ratio F(max-min)/F0 at 10 µM; 2,300 tested, under 10 active; AID 652233;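 active = yellow fluorescent protein signal ratio exceeding the buffer control mean by over 5 SD of those controls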;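 note: ratio is mean of duplicate wells from kinetic YFP trace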
ClC-1 rat inh = blocks the rat ClC-1 voltage-dependent chloride channel; AID 652236; ratio percent, % at 10 µM; 2,300 tested, under 10 active; shares compounds with ANO1 block; CHO ClC-1-YFP, iodide influx fluorescence quench; iodide control reads 0, buffer control 100;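 active = duplicate-mean ratio percent above the mean of iodide-only control wells, which defines zero, plus 5 of their SD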;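 note: higher percent means stronger block of ClC-1 iodide influx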
Target sequence (P35524 whole entry, looked up): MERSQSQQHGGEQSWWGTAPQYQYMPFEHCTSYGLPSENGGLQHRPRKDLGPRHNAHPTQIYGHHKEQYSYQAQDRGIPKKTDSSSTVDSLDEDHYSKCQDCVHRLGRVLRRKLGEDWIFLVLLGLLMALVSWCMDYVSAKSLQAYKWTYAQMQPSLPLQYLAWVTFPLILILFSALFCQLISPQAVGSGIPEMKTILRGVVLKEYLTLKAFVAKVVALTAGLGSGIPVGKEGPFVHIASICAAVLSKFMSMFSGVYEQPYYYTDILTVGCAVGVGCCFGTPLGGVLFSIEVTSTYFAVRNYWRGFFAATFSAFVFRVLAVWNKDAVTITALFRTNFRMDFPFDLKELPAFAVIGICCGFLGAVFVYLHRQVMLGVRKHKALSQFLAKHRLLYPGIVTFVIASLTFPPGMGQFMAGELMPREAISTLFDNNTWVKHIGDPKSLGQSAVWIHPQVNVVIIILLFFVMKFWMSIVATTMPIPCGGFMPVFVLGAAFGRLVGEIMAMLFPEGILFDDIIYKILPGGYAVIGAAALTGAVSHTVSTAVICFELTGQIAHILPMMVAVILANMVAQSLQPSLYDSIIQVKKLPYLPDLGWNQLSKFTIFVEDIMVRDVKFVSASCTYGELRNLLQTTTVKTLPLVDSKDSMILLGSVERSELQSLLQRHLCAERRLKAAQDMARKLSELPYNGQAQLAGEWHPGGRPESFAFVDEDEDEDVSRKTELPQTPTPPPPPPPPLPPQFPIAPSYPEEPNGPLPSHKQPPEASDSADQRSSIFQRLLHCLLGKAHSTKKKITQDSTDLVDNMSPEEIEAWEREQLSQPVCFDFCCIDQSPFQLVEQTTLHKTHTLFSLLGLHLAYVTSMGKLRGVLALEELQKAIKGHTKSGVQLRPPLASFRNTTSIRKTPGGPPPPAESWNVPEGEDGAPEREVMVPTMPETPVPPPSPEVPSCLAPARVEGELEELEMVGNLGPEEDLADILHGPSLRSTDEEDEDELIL
Active calls of the source: *. Shown are actives, neighbours in structure and some others; about 5.1% of the full set was active somewhere.

Cc1cc(NC(=O)CSCC(=O)NCc2cccc(C(F)(F)F)c2)no1 was read as CRFR2-BP ag -2, ANO1 activ inactive, CRFR2-BP antag 3, MPTP inh -1, GRIN3A LBD mod 1 and ANO1 block inactive.
For Cn1c(=O)c(NC2CCCCC2)c2c3c(cccc31)C(=O)c1ccccc1-2 the results were CRFR2-BP ag 380, ANO1 activ inactive, CRFR2-BP antag -330, MPTP inh 0 and GRIN3A LBD mod -6.
Screening CC(C)(C)c1ccc(C(=O)NCCC(=O)NNC(=O)COc2ccccc2F)cc1 returned CRFR2-BP ag -4, ANO1 activ inactive, CRFR2-BP antag -4, MPTP inh -1 and GRIN3A LBD mod 0.
Cc1ccc(S(=O)(=O)N/N=C/c2c[nH]c3ccccc23)cc1 was read as CRFR2-BP ag 0, ANO1 activ inactive, CRFR2-BP antag 37, MPTP inh 13, GRIN3A LBD mod 31*, ANO1 block 25*, TMEM16A reconf 28%*, TMEM16A Ca cntr inactive, YFP-HEK293 quench -0.9 and ClC-1 rat inh -32.
`CCN(CC)C(=O)C1CCCN(c2ccc([N+](=O)[O-])cc2/C=N/NC(=O)c2cccc(Br)c2)C1` (configuration not stated) gave CRFR2-BP ag 1, ANO1 activ inactive, CRFR2-BP antag 4, MPTP inh 2, GRIN3A LBD mod -5, ANO1 block 100*, TMEM16A reconf inactive, TMEM16A Ca cntr inactive, YFP-HEK293 quench -0.86 and ClC-1 rat inh -12.
`CC(O)(c1ccc(F)c(F)c1)c1nc(/C=C/c2ccc(C(F)(F)F)cc2)cs1` (configuration not stated) gave MPTP inh 1.
Cc1ccccc1CC(=O)Nc1ccc(C(=O)N2CCCC2)cc1 was read as CRFR2-BP ag -1, ANO1 activ inactive, CRFR2-BP antag 9, MPTP inh -2, GRIN3A LBD mod -2 and ANO1 block inactive.
`CCN(CC)c1ncnc2c1ncn2[C@H]1CN(Cc2ccncc2)C[C@@H](CO)O1` gave MPTP inh 0.
Cc1ccc(NC(=O)CNc2cccc(S(=O)(=O)N3CCCC3)c2)cc1F was read as CRFR2-BP ag -1, ANO1 activ inactive, CRFR2-BP antag -10, MPTP inh 3, GRIN3A LBD mod -3, ANO1 block 25*, TMEM16A reconf 22%*, TMEM16A Ca cntr inactive, YFP-HEK293 quench -0.88 and ClC-1 rat inh -10.
`CCOP(=O)(OCC)C(NC(=O)NS(=O)(=O)c1ccc(C)cc1)c1ccccc1` (configuration not stated) gave CRFR2-BP ag -2, ANO1 activ inactive, CRFR2-BP antag -9, MPTP inh 0, GRIN3A LBD mod 0 and ANO1 block inactive.
For CC(OC(=O)CCc1ccccc1)C(=O)Nc1ccc(Cl)cn1 (configuration not stated) the results were CRFR2-BP ag -1, ANO1 activ inactive, CRFR2-BP antag -11, MPTP inh 0, GRIN3A LBD mod -2 and ANO1 block inactive.
Screening Cc1onc(-c2ccccc2)c1C(=O)Nc1nc2c(s1)CCCC2 returned CRFR2-BP ag 0, ANO1 activ inactive, CRFR2-BP antag -28, MPTP inh 0, GRIN3A LBD mod 0 and ANO1 block inactive.
Screening CC1=CC2=NC(=O)/C(=C/c3cccs3)C(=N)N2O1 returned CRFR2-BP ag -1, ANO1 activ inactive, CRFR2-BP antag 3, MPTP inh 1, GRIN3A LBD mod -1 and ANO1 block inactive.
`O=C(NCCOc1ccc2ccccc2c1)c1cncc(Br)c1` gave CRFR2-BP ag 12, ANO1 activ inactive, CRFR2-BP antag -9, MPTP inh 7, GRIN3A LBD mod 1 and ANO1 block inactive.
For Cc1ccc(NC(=O)CSc2nc3ccccc3c3nc(CCc4c(C)n[nH]c4C)nn23)cc1F the results were CRFR2-BP ag -2, ANO1 activ inactive, CRFR2-BP antag 23, MPTP inh 2, GRIN3A LBD mod -1, ANO1 block 25*, TMEM16A reconf 29%*, TMEM16A Ca cntr inactive, YFP-HEK293 quench -0.99 and ClC-1 rat inh -15.
`CC(C)CCN(C(=O)CNC(=O)c1ccco1)C(C(=O)NC1CCCCC1)c1ccco1` (configuration not stated) gave CRFR2-BP ag -1, CRFR2-BP antag -17, MPTP inh -2, GRIN3A LBD mod 0, ANO1 block 25*, TMEM16A reconf 19%*, TMEM16A Ca cntr inactive, YFP-HEK293 quench -1.1 and ClC-1 rat inh -6.
For Cc1c(C)n(CCc2ccccc2)c2ncnc(NCCO)c12 the results were CRFR2-BP ag -2, ANO1 activ inactive, CRFR2-BP antag 16, MPTP inh 0, GRIN3A LBD mod -2 and ANO1 block inactive.
COc1cc(C(=O)NNC(=S)NC(=O)c2ccc(Cl)cc2)cc(OC)c1OC was read as CRFR2-BP ag 35, ANO1 activ inactive, CRFR2-BP antag -9, MPTP inh 10, GRIN3A LBD mod -6 and ANO1 block inactive.
COc1cc(-c2noc(C)c2C#Cc2ccsc2)cc(OC)c1OC was read as CRFR2-BP ag 2, ANO1 activ inactive, CRFR2-BP antag 3, MPTP inh 1, GRIN3A LBD mod 2, ANO1 block 100*, TMEM16A reconf 28%*, TMEM16A Ca cntr inactive, YFP-HEK293 quench -1.4 and ClC-1 rat inh -5.
Screening CCN(C1CCCCC1)S(=O)(=O)c1ccc(OC)c(C)c1 returned CRFR2-BP ag -1, ANO1 activ inactive, CRFR2-BP antag 13, MPTP inh -1, GRIN3A LBD mod -2, ANO1 block 100*, TMEM16A reconf inactive, TMEM16A Ca cntr inactive, YFP-HEK293 quench -1.2 and ClC-1 rat inh -4.
Nc1nc(CN2CCN(c3ccccc3)CC2)nc(Nc2ccc(Cl)cc2)n1 was read as CRFR2-BP ag -3, ANO1 activ inactive, CRFR2-BP antag -15, MPTP inh -1, GRIN3A LBD mod -2, ANO1 block 25*, TMEM16A reconf inactive, TMEM16A Ca cntr inactive, YFP-HEK293 quench -1.1 and ClC-1 rat inh -2.
`C=CCN(c1nc(C)c(Br)c(OC)n1)S(=O)(=O)c1ccc(C)cc1` gave CRFR2-BP ag 0, ANO1 activ inactive, CRFR2-BP antag 38, MPTP inh -1, GRIN3A LBD mod 2 and ANO1 block inactive.
